# USP2a block – USP2a (human) protease inhibition | O75604 | USP2 core, Ub-CHOP2 coupled fluorogenic reporter, 485/531 | Potency, µM (doses to about 38.3 µM), for the others: at the top dose activity change, negative = inhibition, hits mostly inhibitors | hit rate 0.01% among 330,000 | AID 463254;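 further: plate controls were DMSO wells for no effect and full inhibition by NEM control for full effect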
#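 Deubiquitinase activity read as fluorescence (485/531 nm) after Ub-CHOP2 cleavage activates the enterokinase reporter on its substrate; USP2 core 10nM, Ub-CHOP2 and substrate 25nM each, 30min compound preincubation then 60min RT; data normalized to NEM, curves fitted.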
# Eya2 phos inh – Eya2 (human) phosphatase inhibition; O00167; recombinant Eya2, OMFP fluorescence dephosphorylation (OMFP is methylfluorescein phosphate); hit rate 0.006% among 330,000; Potency, µM (highest dose often 76.9 µM), inactives show at the top dose activity, negative = inhibition, hits mostly inhibitors; further: on the % scale 0 is the no-effect control and ±100 the full control effect
#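 Eya2 protein (added as 0.2 uM solution) was preincubated with compound for 10 min at ambient temperature in 50 mM HEPES pH 7.5, 50 mM NaCl, 5 uM MgCl2, 0.05% BSA, 1 mM DTT. OMFP (added at 50 uM) then reacted 10 min; fluorescence read at 485/525 nm.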
# 12-LOX inh – blocks human arachidonate 12S-lipoxygenase; P18054; purified 12hLO, xylenol orange hydroperoxide absorbance; Potency, µM (doses to about 108 µM), for inactives: top-dose activity change, negative = inhibition, usual class: inhibitors; hit rate 1.1% among 580,000; AID 1671190; further: on the % scale 0 is the no-effect control and ±100 the full control effect
# Target sequence (P18054 whole entry, looked up): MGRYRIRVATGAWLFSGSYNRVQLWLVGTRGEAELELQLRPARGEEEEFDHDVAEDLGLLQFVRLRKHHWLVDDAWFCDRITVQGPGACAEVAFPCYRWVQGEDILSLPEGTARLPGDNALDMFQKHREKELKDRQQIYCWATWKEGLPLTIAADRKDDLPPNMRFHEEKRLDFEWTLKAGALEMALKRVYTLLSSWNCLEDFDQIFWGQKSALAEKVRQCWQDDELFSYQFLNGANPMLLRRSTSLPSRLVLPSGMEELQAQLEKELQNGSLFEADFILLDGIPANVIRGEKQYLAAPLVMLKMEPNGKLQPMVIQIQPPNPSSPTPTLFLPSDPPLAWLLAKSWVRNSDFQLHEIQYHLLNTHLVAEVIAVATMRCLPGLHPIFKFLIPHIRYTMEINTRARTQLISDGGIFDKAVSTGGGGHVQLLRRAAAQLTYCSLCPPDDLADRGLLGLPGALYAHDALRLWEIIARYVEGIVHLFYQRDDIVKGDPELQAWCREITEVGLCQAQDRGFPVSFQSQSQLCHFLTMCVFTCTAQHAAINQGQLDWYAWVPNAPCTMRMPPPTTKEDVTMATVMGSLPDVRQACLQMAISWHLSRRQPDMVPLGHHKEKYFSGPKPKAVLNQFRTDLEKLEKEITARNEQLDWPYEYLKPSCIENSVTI
#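 Purified human 12hLO at 150 nM in 25 mM Hepes, 0.01% Triton X-100, pH 7.0, preincubated 15 min at room temperature with compound. Reaction started with 40 uM arachidonic acid, 30 min at room temperature. Hydroperoxide measured by Fe-xylenol orange, 573/405 nm absorbance ratio.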
# PTAP TSG101 blk – blocks PTAP/TSG101 interaction to inhibit HIV-1 budding; Fluorescence polarization, FITC-PTAP peptide / Tsg101 binding; Potency, µM (series often up to 115 µM), without a hit: top-dose activity change, negative = inhibition, hits mostly inhibitors; 340,000 tested, under 10 active; AID 493005; active means well fitted inhibition curve with a large enough effect in the main read-out, with a control signal flat, not every such curve was filed as active; inconclusive means small, poorly fitted or top-dose-only effect, or effect the other way, or a change in a side signal; inactive means no such curve, though single readings can be large or run the other way; further: % of control where 0% means no effect
#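 Tsg101 binding domain (10 uM final) was mixed with compound and a FITC-labeled PTAP peptide (50 nM final) in HEPES pH 7.5 buffer with NaCl, Tween 20, EDTA and TCEP; fluorescence polarization was read after 20 min at r.t.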
# Starred values were filed as active, the others as inactive; i = inactive; ? = inconclusive; . = no result shown; ! = not confirmed by another sample; [ ] = dose if it differs, or a comment. A selection: hits, their analogues and other compounds. The true share with any hit is near 1.1%. Unless noted, the call rests on the fitted dose curve; in most records, active means well fitted curve in the direction sought with a large enough effect; inconclusive means small, poorly fitted or top-dose-only effect, or another doubt; inactive means no such curve, though single readings can be large; an effect the other way counts as inactive or inconclusive. Potency means the concentration at half of the fitted maximal effect.
SMILES,USP2a block,Eya2 phos inh,12-LOX inh,PTAP TSG101 blk
Cc1ccc(CNC(=O)N2CC[C@@H]3C(=O)NCCCCCCN(Cc4ccncc4)[C@@H]3C2)cc1,.,.,44%,.
CCC/C=C/CO,.,.,7%[176 µM],.
Cn1nc(C2CCN(C(=O)c3ccccc3Cl)CC2)[nH]c1=O,.,.,10%[176 µM],.
CC[C@@H](NC(=O)[C@@H](Cc1ccccc1)NC(=O)CC[C@H]1O[C@@H](n2ccc(=O)[nH]c2=O)[C@H](O)[C@@H]1O)c1ccccc1,.,.,32µM*,.
Cc1ccc(CS(=O)(=O)c2cn(CC(=O)Nc3ccon3)c3ccccc23)cc1,-2%,12%,-14%,-4%
Cc1ccc(S(=O)(=O)/N=C2/C=C(C3C(=O)CC(C)(C)CC3=O)C(=O)c3ccccc32)cc1,-2%,-20%,45µM*,-3%
CCCNc1nc(-c2ccc(S(=O)(=O)N3CCCCCC3)cc2)cs1,.,.,32µM*,.
O=C(O)c1ccc(NS(=O)(=O)c2cccc(C(=O)Nc3ccc(Br)cc3)c2)cc1,4%,5%,-22%,-4%
O=C1CSC(=S)N1N=Cc1ccc(Cl)cc1Cl,.,.,35µM*,-18%
O=C(Nc1ccc(N2CCOCC2)c2nonc12)C1CCCC1,-2%,-18%,-12%,2%
O=C(Cn1nc(-c2cccs2)ccc1=O)NC1CCCc2c1[nH]c1c(Cl)cccc21 (stereo unspecified),.,.,56%,.
CCCc1ccc(OC)cc1,.,.,5%[176 µM],.
CC(C)c1ccccc1NC(=S)NC(=O)C1CCCCC1,-6%,0%,16µM*,0%
COc1ccc(NC(=O)c2cc(-c3ccc(C)o3)nc3ccccc23)cc1OC,1%,-11%,?,-4%
O=C(/C=C/c1ccco1)N(Cc1cccs1)C1CC1,.,.,35µM*,.
COc1ccc(/C=C2\C(=O)ON=C2c2cccc([N+](=O)[O-])c2)cc1,3%,0%,32µM*,.
CN(C(=O)CN1CCN(c2cc(-c3ccc(-c4ccccc4)cc3)ncn2)CC1)c1ccccc1,.,.,45µM*,.
COc1ccc(-n2c(=S)[nH]c3ccccc32)cc1,3%,-19%,28µM*,-6%
COc1ccc(Cn2c(=S)[nH]c3ccccc32)cc1,2%,-13%,45µM*,-1%
Clc1cccc(-c2nn3c(-c4ccc5ccccc5n4)nnc3s2)c1,.,.,35µM*,.
CCc1nnc(NS(=O)(=O)c2ccc(NC(=S)NC(=O)c3ccc(OC)cc3)cc2)s1,0%,1%,8.9µM*,-2%
COc1ccc2c(c1)C(n1ccc3ccccc31)C(=O)N2Cc1ccc(C(C)C)cc1 (stereo unspecified),.,.,14µM*,.
Clc1ccccc1-c1nnc2sc(-c3ccco3)nn12,2%,2%[15.4 µM],-5%,0%
CCCCN(C)CC(O)Cn1cc(/C=C/C(=O)c2ccc(OCC)cc2)c2ccccc21 (stereo unspecified),4%,-2%,9%,.
CC(C)C[C@@H]1N[C@H](C(=O)NCCOc2ccccc2)Cc2c[nH]c3cccc1c23,.,.,12%[176 µM],.
SMILES,USP2a block,Eya2 phos inh,12-LOX inh,PTAP TSG101 blk
O=S1OCCSc2sc(=S)sc2SCCO1,.,.,28µM*,.
Oc1ccccc1/C=N/Nc1ccccc1,0%,-7%,32µM*,2%
CC1(C)CCC[C@]2(C)[C@H]3CCO[C@]3(C)CC[C@@H]12,.,.,9%[176 µM],.
CCOC(=O)C1=C(C)NC(=O)NC1c1ccc(-c2ccc(Cl)cc2)o1 (stereo unspecified),0%,5%,-24%,-2%
Cc1[nH][nH]c(=O)c1C(c1ccc(-c2cccc(C(=O)O)c2)o1)c1c(C)[nH][nH]c1=O,5%,14%,-4%,-2%
Cc1ccc(NC(=O)c2cc3c(cc2C)OCCCO3)cc1C,.,.,3%,.
Cc1ccccc1C(=O)N1CCC(c2nn(-c3ccc(Cl)cc3)c(=O)[nH]2)CC1,.,.,45µM*,.
CC1=NOC(=O)/C1=C\c1ccc(-c2ccc(Cl)cc2Cl)o1,-1%,-6%,16µM*,-2%
Cc1ccccc1NC(=O)CSC1CCCC1,.,.,59%,.
Brc1ccc(-c2cn3c4ccccc4nc3n2CCCN2CCCC2)cc1,.,.,10µM*,.
CCNC(=O)Cn1c(CO)cnc1SCc1ccccc1Cl,.,.,-17%,.
N#Cc1nc(-c2ccco2)oc1N1CCN(C(=O)CNC(c2ccccc2)c2ccccc2)CC1,.,.,-2%,.
CC1(C)C(c2ccccc2)=NC(c2ccc(Br)cc2)N1O (stereo unspecified),-6%,-11%,7.9µM*,0%
Fc1ccccc1-c1ccc(-c2nn3c(-c4ccco4)nnc3s2)o1,.,.,8.9µM*,.
C1CCCCCC2(CCCCC1)OCC(CN1CCOCC1)O2 (stereo unspecified),-1%,-11%,-20%,-6%
CN1CCCCCC(O)c2cc(C(=O)NCCc3ccccn3)ccc21 (stereo unspecified),.,.,i,.
C(=Nc1ccc(Nc2ccccc2)cc1)c1ccc2ccccc2c1,-10%,-6%,.,-5%
Cc1nn(-c2ccccc2[N+](=O)[O-])c(C)c1[C@@H]1C=C[C@@H](NC(=O)Nc2cccc(C#N)c2)C1,.,.,1%,.
COc1ccc(/C=C/c2nc3cc(C)ccc3s2)cc1OC,.,.,-1%,.
CCCc1nc2ccc(C)cn2c1Cc1ccsc1,.,.,20%,.
O=C(CSc1cccc2cccnc12)Nc1cc(C(=O)O)cc(C(=O)O)c1,-1%,6%,25µM*,-10%
O=C(c1cccc(F)c1)N1CC(Oc2ccc(-c3noc(C4CCOCC4)n3)cc2)C1,.,.,-29%,.
C=C(C)CN(CC)C(=O)CCc1ccsc1,.,.,6%,.
COc1ccc(CN2Cc3[nH]cnc3C[C@H]2C(=O)NCc2ccccc2)c2ccccc12,.,.,-12%[176 µM],.
CCCCC(=O)NC(=S)Nc1cccc(Cl)c1N1CCCCC1,3%,5%,35µM*,-1%
SMILES,USP2a block,Eya2 phos inh,12-LOX inh,PTAP TSG101 blk
Cc1cc(OC(=O)c2cc(Br)ccc2Cl)c([N+](=O)[O-])c(=O)[nH]1,-1%,-6%,35µM*,-6%
C#CCOc1c(Cl)cc(/C=C2/C(=O)ON=C2C)cc1OCC,3%,5%,45µM*,0%
CC(C)(C)c1noc(Cn2cnc3ccc(Cl)cc3c2=O)n1,.,.,-16%,.
COc1ccc(-c2cnc3[nH]cc(CC(N)=O)c3c2)cc1OC,.,.,3%[176 µM],.
CN(Cc1cccs1)C(=O)c1ccc(S(C)(=O)=O)cc1,.,.,9%,.
CCN1CCN(c2oc(-c3ccco3)nc2S(=O)(=O)c2ccccc2)CC1,.,.,1%,.
COc1ccccc1-n1c(-c2cc(-c3ccc(F)cc3)n[nH]2)n[nH]c1=S,1%,-9%,40µM*,1%
Cc1ncc(CO)c(/C=N/Nc2ccc(C(F)(F)F)cn2)c1O,1%,5%,?,1%
CCOC(=O)Nc1ccc(C)cc1NC(=O)OCC,-1%,-5%,-1%,-1%
Cc1ccc(C2Cn3nnc(-c4noc(-c5ccccn5)n4)c3CO2)cc1 (stereo unspecified),.,.,10%,.

# Source: PubChem
